Source: PubChem BioAssay (National Center for Advancing Translational Sciences (NCATS))
PI5P4Ka inh – inhibitors of human PI5P4K alpha; P48426; PI5P4Kalpha enzyme, ADP-Glo luminescence, 60 min; stronger effect = lower value; max response, %; 1.2% of 330,000 active; AID 652105; active means max response of -50% or lower; inconclusive means between -30% and -50%; inactive means -30% or higher; further: value at the top dose of about 77 µM
Target sequence (P48426 whole entry, looked up): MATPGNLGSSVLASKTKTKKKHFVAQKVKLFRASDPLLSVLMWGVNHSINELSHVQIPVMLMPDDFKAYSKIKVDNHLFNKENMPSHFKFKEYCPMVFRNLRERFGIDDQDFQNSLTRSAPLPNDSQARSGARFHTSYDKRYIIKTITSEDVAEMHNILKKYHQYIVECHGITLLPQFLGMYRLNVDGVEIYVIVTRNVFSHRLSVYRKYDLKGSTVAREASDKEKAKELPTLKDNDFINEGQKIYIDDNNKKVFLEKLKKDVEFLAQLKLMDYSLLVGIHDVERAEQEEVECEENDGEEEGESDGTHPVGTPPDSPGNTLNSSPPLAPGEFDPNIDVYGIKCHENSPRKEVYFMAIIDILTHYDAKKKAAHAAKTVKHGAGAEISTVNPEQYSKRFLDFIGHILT
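Controls without substrate or without enzyme flank wells where PI5P4Kalpha converts substrate using 5 microM ATP (final). Incubation lasts 60 minutes at room temperature; ADP formed is read by ADP-Glo luminescence.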
WRN inhibitor – blocks human WRN helicase. Potency, µM (titrated, usually from 114 µM), hits mostly inhibitors. AID 651768. WRN helicase unwinding, fluorescent forked duplex, kinetic. 0.46% of 360,000 active; further: nearly all actives have a fitted effect of over 55% in size
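WRN at 20 nM final preincubated with compound 15 min at room temperature; reaction started with 100 nM fluorophore/quencher forked duplex oligonucleotide and 2 mM ATP final. Unwinding followed kinetically by red fluorescence (ex 525, em 598 nm).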
Pol iota inh – DNA polymerase iota (human) inhibition; Q9UNA4; Pol iota fluorescent replication assay, 10 min; Potency, µM (highest dose often 115 µM), usual class: inhibitors; 1% of 390,000 active; AID 588590
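Fluorescent replication assay read twice, at 0 min and 10 min after adding 50 nM (final) substrate. Enzyme (10 nM) and compounds were first incubated 15 min at room temperature; enzyme-free buffer wells were negative controls.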
Pol kappa inh – blocks human DNA polymerase kappa activity | 0.53% of 400,000 active | purified Pol kappa, fluorescent DNA synthesis assay, 10 min | Potency, µM (titrated, usually from 107 µM), actives largely listed as inhibitors
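50 nM final substrate added after 15 min RT preincubation of 10 nM Pol kappa with compound; fluorescence read at 0 and 10 min.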
Pol eta inh – inhibitors of human DNA polymerase eta | Q9Y253 | recombinant Pol eta, fluorescent DNA replication assay | Potency, µM (series often up to 114 µM), hits mostly inhibitors | 1.2% of 390,000 active
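Pol eta (10 nM) was preincubated with compounds for 15 min at room temperature, after which fluorescent replication substrate (50 nM final) was added to start the reaction. Fluorescence was read kinetically at 0 and 10 min.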
POLB inh – blocks human DNA polymerase beta activity. Pol beta primer extension/strand displacement, fluorescence kinetic. Potency, µM (highest dose often 114 µM), usual class: inhibitors. 1.3% of 340,000 active
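Reaction started by 50 nM substrate onto compound-treated Pol beta (10 nM, 15 min preincubation, room temperature); plates read at 0 min and 10 min. Normalized concentration-effect data fitted by four-parameter Hill equation.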
Numbers stand for hits; n = inactive; u = inconclusive; x = no result given; [ ] = remark or other dose. Most compounds without a hit are left out; they make up all but 2.8% or so of the library. Unless noted, the call rests on the fitted dose curve; in most records, active means well fitted curve in the direction sought with a large enough effect; inconclusive means small, poorly fitted or top-dose-only effect, or another doubt; inactive means no such curve, though single readings can be large; an effect the other way counts as inactive or inconclusive.

SMILES	PI5P4Ka inh	WRN inhibitor	Pol iota inh	Pol kappa inh	Pol eta inh	POLB inh
O=C(N/N=C/c1c(O)n(CCc2ccc(F)cc2)c(=O)[nH]c1=O)c1ccncc1	-64.8	n	n	n	n	u
CCOP(=S)(OCC)Oc1ncn(-c2ccccc2)n1	x	x	x	n	x	x
Oc1ccccc1O	n	n[11.6 µM]	79µM	50µM	u	40µM
CC1OC(O[C@H]2C[C@@H](O)[C@]3(CO)[C@H]4[C@H](O)C[C@]5(C)[C@@H](C6=CC(=O)OC6)CC[C@]5(O)[C@@H]4CC[C@]3(O)C2)C(O)C(O)C1O (stereo partly drawn)	x	x	n	n	x	x
O=c1[nH]c(=S)[nH]c(O)c1N=Nc1ccc(S(=O)(=O)N2CCc3ccccc32)cc1	-57.9	n	n	n	n	79.4µM
COc1ccc(COC(=O)CCNC(=O)c2ccc(Cl)cc2)cc1	n	n	n	n	n	x
COc1ccccc1/C=C1\C(=O)NC(=S)N(c2ccccc2)C1=O	-55.1	n	u	n	n	n
COC(=O)C1=Nc2ccccc2/C1=C\c1c(O)n(C)c(=O)n(C)c1=O	-70.1	n	u	n	n	n
O=C1NC(=O)C(=Cc2ccc(Oc3ccc([N+](=O)[O-])cc3)cc2)C(=O)N1	-57.6	25.1µM	n	n	u	u
O=C(N/N=C/c1c(O)n(CCc2ccccc2)c(=O)[nH]c1=O)c1ccncc1	-76.7	n	n	n	u	n
C=CCSC1=N/C(=C\c2cc(OC)c3c(c2)OCO3)C(=O)S1	u	n	u	n	u	22µM
CC/C(=N\NC(=O)c1ccccc1)c1c(O)n(C2CCCCC2)c(=O)[nH]c1=O	-57	n	n	n	n	n
CN(C)C1C(=O)C(C(N)=O)C(=O)C2(O)C(=O)C3C(=O)c4c(O)cccc4C(C)(O)C3C(O)C12 (stereo not drawn)	x	x	x	2.82µM	x	x
COC(=O)[C@@]1(O)C[C@@H]2O[C@@]1(C)n1c3ccccc3c3c4c(c5c6ccccc6n2c5c31)C(=O)NC4	x	x	x	n	x	x
O=C1NC(=S)N(c2ccc(F)cc2)C(=O)/C1=C/c1ccccc1O	n	n	n	n	n	n
O=c1c(O)c(-c2ccc(O)c(O)c2)oc2c(O)c(O)cc(O)c12	x	x	x	1.1µM	x	x
COc1cc(C=C2C(=O)NC(=O)NC2=O)ccc1OCc1ccc([N+](=O)[O-])cc1	u	44.7µM	n	n	n	n
NC1=C([N+](=O)[O-])C(c2ccc3c(c2)OCO3)c2c(c3ccccc3oc2=O)O1 (stereo not drawn)	n	n	n	n	n	n
Cc1ccccc1N1C(=O)NC(=O)/C(=C/c2ccc(N3CCOCC3)o2)C1=O	n	n	n	n	n	u
COc1ccc(N2C(=O)/C(=C/c3cccs3)C(=O)NC2=S)cc1	-96.1	44.7µM	u	n	n	n
O=c1ccc2cc(O[C@@H]3O[C@H](CO)[C@@H](O)[C@H](O)[C@H]3O)c(O)cc2o1	n	n	n	n	n	x
Cc1ccc(NP(=O)(Oc2ccccc2F)Oc2ccccc2F)cc1C	n	n	89µM	u	n	n
CCc1ccc(N2C(=O)NC(=O)/C(=C/c3ccsc3)C2=O)cc1	x	x	x	x	x	n
COc1cccc2c1C(=O)c1c(O)c3c(c(O)c1C2=O)C[C@@](O)(C(=O)CO)C[C@@H]3O[C@H]1C[C@H](N)[C@H](OC2CCCCO2)[C@H](C)O1 (stereo partly drawn)	x	x	u	10µM	x	x
CC(C)n1c(O)c(C2c3cc(Cl)ccc3Oc3[nH]c(=O)n(C(C)C)c(=O)c32)c(=O)[nH]c1=O (stereo not drawn)	u	35µM	16µM	n	u	n
SMILES	PI5P4Ka inh	WRN inhibitor	Pol iota inh	Pol kappa inh	Pol eta inh	POLB inh
c1ccc2nc3ccccc3cc2c1	x	x	u	n	x	x
COc1ccc(N2C(=O)/C(=C/c3ccc(N(C)C)o3)C(=O)NC2=S)cc1	n	n	u	n	n	n
CC[n+]1c(/C=C/N(C)c2ccccc2)sc2ccc(Cl)cc21	x	50.1µM	u	n	n	50.1µM
Cc1ccc2cc3c(ccc4ccccc43)c3c2c1CC3	x	x	x	n[19.4 µM]	x	x
Cc1cccc(NP(=O)(Oc2ccccc2F)Oc2ccccc2F)c1	n	n	n	n	n	n
Cn1nc(-c2ccccc2)nc2c(=O)n(C)c(=O)nc1-2	x	x	n	n	x	x
